This is part of a sample that, as a whole, favours compounds with a hit. Of some 79,000 tested, about 15% had one in any assay. Calls of active or inactive are those of the source. Cut-off read from the data, not from the text of the source: active = growth inhibition above about 70%; inactive = the rest.
What was measured:
[1] = NCI Yeast Anticancer Drug Screen. Data for the rad50 strain (AID 155);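 note: 0% = growth of vehicle-only cultures of the same strain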; conditions: S. cerevisiae rad50 strain growth inhibition; at 50.0 µM; stronger effect = higher value
In short: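 Yeast carrying a defined DNA repair defect were exposed to test compounds, and growth was compared with vehicle-treated controls to give percent inhibition.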

[2] = NCI Yeast Anticancer Drug Screen. Data for the mec2-1 strain (AID 157); conditions: S. cerevisiae mec2-1 strain, at 50.0 µM, stronger effect = higher value
In short: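 Readout is yeast growth inhibition, normalised to vehicle-treated controls, in the mec2-1 strain exposed to compound.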

[3] = NCI Yeast Anticancer Drug Screen. Data for the sgs1 mgt1 strain (AID 161);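 note: 0% = growth of cultures given vehicle only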; conditions: S. cerevisiae sgs1 mgt1 strain, at 50.0 µM, stronger effect = higher value
In short: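 Yeast cells carrying a defined DNA-repair defect were exposed to test compounds. Growth inhibition was measured relative to vehicle-treated controls.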

[4] = NCI Yeast Anticancer Drug Screen. Data for the cln2 rad14 strain (AID 165);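 note: 0% = growth equal to vehicle treated cultures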; conditions: S. cerevisiae cln2 rad14 strain, at 50.0 µM, stronger effect = higher value
In short: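 Relative to vehicle controls, growth inhibition of compound-treated cln2 rad14 yeast was recorded.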

[5] = NCI Yeast Anticancer Drug Screen. Data for the bub3 strain (AID 167); conditions: S. cerevisiae bub3 mutant strain, at 50.0 µM, stronger effect = higher value
In short: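 Compounds were applied to a genetically altered yeast strain carrying a cell-cycle control defect. Growth inhibition was scored against vehicle-treated controls.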

[6] = NCI Yeast Anticancer Drug Screen. Data for the mlh1 rad18 strain (AID 175); conditions: S. cerevisiae mlh1 rad18 strain growth inhibition; at 50.0 µM; stronger effect = higher value
In short: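 Test agents were incubated with a yeast strain of defined genotype (DNA damage repair defect). Inhibition of growth was derived by comparison with vehicle-exposed cultures.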

Measured: growth inhibition

Cc1ccc(C(=O)OC2CCCC2)cc1
inactive: [1] 7.85% | [2] -0.7% | [3] 0.85% | [4] -7.7% | [5] -15.7% | [6] 4.1%

CC1C(=O)OC2C1CCC1(C)C=CC(=O)C(C)C21 (stereo unspecified)
inactive: [1] 10.7% | [2] 4.95% | [3] 1.15% | [4] -23.2% | [5] 1.85% | [6] 14.8%

CC(NC(=O)c1ccccc1)c1ccc[nH]1 (stereo unspecified)
inactive: [1] 8.75% | [2] -9.2% | [3] 0.05% | [4] -15.2% | [5] -25.6% | [6] -0.15%

CCC(=O)C1(N2CCOCC2)CCN(CCCC(=O)c2ccc(F)cc2)CC1
inactive: [1] -25.4% | [2] -9.45% | [3] -1.75% | [4] 1.5% | [5] -0.3% | [6] 22.1%

Cc1ccc(S(=O)(=O)C(CCC(=O)c2ccccc2)(CCC(=O)c2ccccc2)[N+](=O)[O-])cc1
inactive: [1] -9.05% | [2] -9.45% | [3] -10% | [4] -26% | [5] -1.5% | [6] 0%

CCCCCCCCCC(=O)N/N=C/c1ccccc1Cl
inactive: [1] 9.95% | [2] 36.1% | [3] 29.6% | [4] -9.5% | [5] 19.3% | [6] 30.4%

COc1ccc(CC2c3cc(OC)c(OC)cc3C=CN2C)cc1OC (stereo unspecified)
inactive: [1] 20.8% | [2] 4.55% | [3] 24.1% | [4] 14.9% | [5] 35.6% | [6] 2.3%

CCCCCCc1c(N)nc(N)[nH]c1=O
inactive: [1] 4.3% | [2] 9.35% | [3] -11.2% | [4] -36.8% | [5] -12.9% | [6] -14.2%

COc1ccccc1OCc1nnc(SCC(=O)O)n1-c1ccccc1
inactive: [1] 3.75% | [2] 3.4% | [3] 2.45% | [4] 11.6% | [5] 8.4% | [6] 27.9%

O=CNCC(=O)Nc1ccccc1
inactive: [1] -8.4% | [2] -2.45% | [3] -3.45% | [4] -6.9% | [5] 10.8% | [6] -10.4%

O=c1ccn(/C=C\c2nc3ccccc3[nH]c2=O)c(=S)[nH]1
inactive: [1] -37.8% | [2] -27.3% | [3] -35.9% | [4] 13.7% | [5] -17.5% | [6] -40.4%

N#CS[C@@H]1CCC[C@H]1O
inactive: [1] -0.85% | [2] -6.25% | [3] -18.5% | [4] -18% | [5] 1.65% | [6] -20.1%

CCN(c1ccccc1)c1cc2c(cc1[N+](=O)[O-])no[n+]2[O-]
active: [1] 97.1% | [2] 96.9% | [3] 98.3% | [4] 96.6% | [5] 98.1% | [6] 97.1%

Nc1nc(Br)nc2ncn(C3CC(O)C(CO)O3)c12 (stereo unspecified)
inactive: [1] 20.1% | [2] 3.8% | [3] 18.3% | [4] -2.25% | [5] -0.85% | [6] -4.9%

CCOC(=O)NCc1ccccc1
inactive: [1] 19% | [2] 8.7% | [3] 10.3% | [4] 2.6% | [5] -6.35% | [6] 20.1%

COc1ccc(OC)c(CC(N)=O)c1
inactive: [1] -5.5% | [2] 4.6% | [3] -0.9% | [4] -23.8% | [5] 21.4% | [6] -8.85%

CC1(c2ccc(Cl)s2)NC(=O)NC1=O (stereo unspecified)
inactive: [1] -1% | [2] -4.65% | [3] -6.45% | [4] -45.8% | [5] 1.9% | [6] -13.5%

c1ccc(Cn2ccnc2CSCCSCc2nccn2Cc2ccccc2)cc1
inactive: [1] 17.5% | [2] 37.2% | [3] -5.8% | [4] 12.9% | [5] -0.65% | [6] 29.9%

O=C(OCc1ccccc1)C1(O)CCCCC1
inactive: [1] -5.6% | [2] -16.2% | [3] -6.25% | [4] -2.7% | [5] -5% | [6] -7.4%

COc1ccc(/C=N\N2CN(C(CC(N)=O)C(=O)O)C(O)(CCl)N=C2N)cc1OC (stereo unspecified)
inactive: [1] 9.1% | [2] -6.9% | [3] 3.1% | [4] -5.65% | [5] 6.8% | [6] -0.1%

COC(=O)/C=C(C)/C=C/C1OC(C)OCC1O (stereo unspecified)
inactive: [1] 7.55% | [2] 2.3% | [3] -3.65% | [4] -8.55% | [5] -5.45% | [6] 5.5%

COc1cc2cc3c4cc(OC)c(OC)cc4cc[n+]3c(CCC(=O)O)c2cc1OC (tested in a mixture with another compound)
inactive: [1] 10.4% | [2] -2.75% | [3] -8.25% | [4] -4% | [5] 9.35% | [6] -0.1%

Clc1nc(Cl)c2ncn(C3CCCO3)c2n1 (stereo unspecified)
inactive: [1] -23.1% | [2] -10% | [3] 14.7% | [4] -40% | [5] 44% | [6] 4.95%

CCCC(=O)Nc1ccc(OC)cc1
inactive: [1] 16.8% | [2] 11.2% | [3] 9.55% | [4] -43.2% | [5] -1.85% | [6] 1.9%

CSc1nc(C)c(Br)c(=O)n1C1OC(COC(C)=O)C(OC(C)=O)C(OC(C)=O)C1OC(C)=O (stereo unspecified)
inactive: [1] -1.2% | [2] -7.5% | [3] -13.1% | [4] 22.2% | [5] -19.9% | [6] 1.35%

O=S(=O)(Nc1nccs1)c1ccc(Cl)cc1
active: [3] 74.2%
inactive: [1] 25.1% | [2] 46% | [4] 20.4% | [5] 33% | [6] 68.2%

CC1CCc2c(O)ccc(O)c21 (stereo unspecified)
inactive: [1] 5.7% | [2] 5.4% | [3] 2.5% | [4] -15.2% | [5] -5% | [6] 8.1%

Cc1c2c([nH]c(=O)c1C)C=CC(Br)C2Br (stereo unspecified)
inactive: [1] -0.7% | [2] 0.55% | [3] 1.5% | [4] 3.2% | [5] 0.2% | [6] 6.95%

CC(C)CCCC(C)CCCl (stereo unspecified)
inactive: [1] 3.85% | [2] -1.1% | [3] -5.85% | [4] 1.95% | [5] 3.2% | [6] -0.2%

Cc1ccccc1C(=O)OC1CCCCC1
inactive: [1] 9.2% | [2] -13.1% | [3] -9.65% | [4] -39.5% | [5] 9.8% | [6] 5.7%

Brc1ccc(-c2oc3c4ccccc4c4ccccc4c3c2-c2ccc(Br)cc2)cc1
inactive: [1] 32.5% | [2] 5.35% | [3] 17.8% | [4] -0.95% | [5] 2.9% | [6] 15.2%

Nc1nc(N)c(Nc2ccc(Cl)cc2)c(Cl)n1
inactive: [1] 50% | [2] 29.2% | [3] 66.3% | [4] 35.2% | [5] 40.9% | [6] 50.5%

O=C1CSC=NN1c1ccccc1
inactive: [1] -12.8% | [2] -6.75% | [3] -14.9% | [4] -9.75% | [5] 5.75% | [6] 3.9%

CCN(C)C(=O)NC(C)=O
inactive: [1] 2.65% | [2] 11.1% | [3] -17.9% | [4] -14% | [5] 2.5% | [6] 15%

CCC(CC)(Cc1ccccc1)C(=O)O
inactive: [1] 9.65% | [2] -17.7% | [3] 12.7% | [4] 1.65% | [5] 11.7% | [6] 36.4%

CC(C)S(=O)(=O)c1s[nH]c(=O)c1-c1ccccc1
inactive: [1] -14.9% | [2] -0.1% | [3] 12.2% | [4] 5.75% | [5] -4.15% | [6] -1.2%

COc1cc(C(c2cc3c(cc2O)OCO3)n2ccnc2)cc(OC)c1OC (stereo unspecified)
inactive: [1] -15.2% | [2] 1.6% | [3] -13.1% | [4] 8.75% | [5] 2.9% | [6] 13.1%

OC(Cc1ccccc1)CN1CCN(c2ccccc2)CC1 (stereo unspecified)
inactive: [1] 10.4% | [2] 4% | [3] 8% | [4] 17.1% | [5] 8.05% | [6] 4.05%

C/C=C/C1OCCC(C)O1 (stereo unspecified)
inactive: [1] 41.3% | [2] -12% | [3] 9.1% | [4] 21.1% | [5] 4.95% | [6] 11%

O=C1OC(c2ccc([N+](=O)[O-])cc2)=N/C1=C\c1ccc(Cl)c(Cl)c1
inactive: [1] 31.9% | [2] 21.8% | [3] 43.6% | [4] 28.1% | [5] 25.2% | [6] 46.2%

Cc1ccc(S(=O)(=O)Nc2ccc3nc(C)oc3c2)cc1
inactive: [1] 26.4% | [2] -18.1% | [3] 44.1% | [4] 14.7% | [5] 45% | [6] 17%

Source: PubChem BioAssay (NCI)
